According to PubChem BioAssay (EPA / NIEHS):
Where “and” joins values, the source holds several entries; their conditions need not be identical. Equal entries are not always repeated. Records with an inconclusive call do not appear. A structure can be active in one record and inactive in another. Calls of active or inactive are those of the source. The calls were made as follows, unless noted: active = hit-call score of the fitted dose curve at least 0.9, where 1 is the maximum; inactive = score below 0.9.

Key:
[1] = CCTE_Shafer_MEA_dev_active_electrodes_number: CCTE's Neural Network Formation Assay for Number of Active Electrodes, Shafer Lab (AID 2284040; active = hit-call score of the fitted dose curve at least 0.9, where 1 is the maximum;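 as to AC50: potency for loss of active electrodes versus DMSO so lower counts are hits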)
Method in brief: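 Developing rat cortical networks on MEAs, exposed DIV 0–12. Value is the AUC of active-electrode counts (≥5 spikes/min) from days 5, 7, 9, 12, relative to DMSO.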

[2] = CCTE_Shafer_MEA_dev_burst_rate: CCTE's Neural Network Formation Assay for Burst Rate, Shafer Lab (AID 2284042);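 as to AC50: potency for loss of burst rate below DMSO control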
Method in brief: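 Primary rat cortical neurons on PEI-coated 48-well MEA plates (laminin added with cells at plating) (16 electrodes/well), exposed from plating to day 12, dosing renewed at DIV 5 and 9. Burst rate averaged over active electrodes, recorded DIV 5, 7, 9, 12, summarized as AUC; loss versus DMSO.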

[3] = CCTE_Shafer_MEA_dev_bursting_electrodes_number: CCTE's Neural Network Formation Assay for Number of Bursting Electrodes, Shafer Lab (AID 2284043; active = hit-call score of the fitted dose curve at least 0.9, where 1 is the maximum;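 as to AC50: potency is for loss of bursting electrodes relative to DMSO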)
Method in brief: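 Rat cortical primary neurons, 48-well MEA, 16 electrodes/well; dosing DIV 0–12, re-dosed with full media change DIV 5, 9. Recordings DIV 5/7/9/12, AxIS adaptive spike detector; bursting electrode = ≥1 burst/2 min. AUC across days; loss of signal vs DMSO.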

[4] = CCTE_Shafer_MEA_dev_per_burst_interspike_interval: CCTE's Neural Network Formation Assay for Burst Interspike Interval, Shafer Lab (AID 2284044);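 also: mean spike spacing inside bursts as AUC over recordings on days 5 7 9 12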;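 as to AC50: potency for a decrease of within-burst interspike interval below DMSO level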
Method in brief: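 Spontaneous activity of maturing rat cortical networks is recorded on DIV 5, 7, 9 and 12 under chronic compound exposure beginning at plating. Endpoint: burst interspike interval well-mean, collapsed into trapezoidal AUC and fitted in the negative direction relative to DMSO.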

[5] = CCTE_Shafer_MEA_dev_inter_network_spike_interval_mean: CCTE's Neural Network Formation Assay for Mean Inter-network Spike Interval, Shafer Lab (AID 2284047);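 as to AC50: potency for a decrease in mean inter-network spike interval below DMSO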
Method in brief: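 Primary rat cortical neurons on 16-electrode MEA wells, exposed from plating day 0 through DIV 12, compound renewed at DIV 5 and 9 media changes. Mean interval between network-spike peaks recorded DIV 5, 7, 9, 12; collapsed as trapezoidal AUC, fitted downward versus DMSO.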

[6] = CCTE_Shafer_MEA_dev_network_spike_number: CCTE's Neural Network Formation Assay for Number of Network Spikes, Shafer Lab (AID 2284048);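 also: synchronized bursts across electrodes counted on days 5 7 9 12 and integrated as AUC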;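 as to AC50: fit as a loss of signal meaning fewer network spikes than DMSO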
Method in brief: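 Rat cortical primary cultures on 48-well MEA (16 electrodes/well); continuous exposure DIV 0–12, full medium and treatment exchange DIV 5, 9. Readout: network spike count, AxIS adaptive detection, recordings DIV 5/7/9/12 collapsed to AUC; loss-of-signal fit, DMSO baseline.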

[7] = CCTE_Shafer_MEA_dev_network_spike_peak: CCTE's Neural Network Formation Assay for Mean Number of Electrodes in Network Spike, Shafer Lab (AID 2284049);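 as to AC50: fitted for loss of signal meaning fewer electrodes in network spikes than DMSO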
Method in brief: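 Network-spike peak electrode count from recordings on days 5, 7, 9 and 12 was combined as trapezoidal area under the curve. Rat cortical cultures were treated continuously from plating, with compound renewed at each feed (DIV 5, 9); fits versus DMSO.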

[8] = CCTE_Shafer_MEA_dev_spike_duration_mean: CCTE's Neural Network Formation Assay for Mean Spike Duration, Shafer Lab (AID 2284051);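 also: mean network spike duration pooled as area under curve over DIV 5 to 12 recordings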;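 as to AC50: potency for a decrease in mean network spike duration versus DMSO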
Method in brief: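 Primary rat cortical neurons on 16-electrode MEA wells (PEI-coated, laminin in plating drop), exposed from plating through DIV 12 with compound renewed at DIV 5 and 9. Mean network-spike duration recorded DIV 5, 7, 9, 12; trapezoidal AUC across days, DMSO baseline.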

[9] = CCTE_Shafer_MEA_dev_network_spike_duration_std: CCTE's Neural Network Formation Assay for Standard Deviation of Network Spike Duration, Shafer Lab (AID 2284052);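 also: area under curve of spike duration SD across recording days 5 to 12; hits are decreases in network spike duration SD versus DMSO vehicle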
Method in brief: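 Primary rat cortical neurons on PEI-coated 16-electrode MEA wells, exposed from plating day 0 through day 12 with compound renewed at DIV 5 and 9. Network spike duration SD recorded on days 5, 7, 9, 12, collapsed as trapezoidal AUC; loss-of-signal fit versus DMSO.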

[10] = CCTE_Shafer_MEA_dev_per_network_spike_spike_percent: CCTE's Neural Network Formation Assay for Percent of Spikes in a Network Spike, Shafer Lab (AID 2284054)
Method in brief: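 Read-out: percent of spikes falling in a 0.05 s window at network-spike peak, from spontaneous MEA recordings on days 5, 7, 9 and 12; trapezoidal AUC; loss of signal versus DMSO. Rat cortical cultures, compound present throughout.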

[11] = CCTE_Shafer_MEA_dev_LDH: CCTE's Lactate Dehydrogenase Assay for Cytotoxicity in the Neural Network Formation Assay, Shafer Lab (AID 2284068; active = hit-call score of the fitted dose curve at least 0.9, where 1 is the maximum;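 also: exposure for twelve days from plating with re-dosing on DIV 5 and 9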)
Method in brief: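 Primary rat cortical neurons were plated on PEI/laminin MEA plates and exposed from day 0 for twelve days, with compound renewed at DIV 5 and 9. Cytotoxicity was determined by spectrophotometric LDH assay relative to DMSO.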

[12] = CCTE_Shafer_MEA_dev_AB: CCTE's Alamar Blue Assay for Cytotoxicity in the Neural Network Formation Assay, Shafer Lab (AID 2284083; active = hit-call score of the fitted dose curve at least 0.9, where 1 is the maximum;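 also: twelve days of exposure from plating with re-dosing on DIV 5 and 9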)
Method in brief: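 Primary rat cortical neurons on PEI-coated 48-well MEA plates, 1.5 x 10^5 cells/well in laminin drop; compound exposure from day 0 of plating for twelve days, renewed at medium changes on DIV 5 and 9. Viability read as resazurin reduction by fluorescence, relative to DMSO.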

[13] = CCTE_Shafer_MEA_acute_LDH: CCTE's Lactate Dehydrogenase Assay for Cytotoxicity in the Neural Acute Assay, Shafer Lab (AID 2284086; active = hit-call score of the fitted dose curve at least 0.9, where 1 is the maximum;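 also: active means LDH release rises above DMSO vehicle level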)
Method in brief: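 LDH absorbance at 490 nm in medium taken right after 40-min compound exposure; rat primary cortical neuron networks on MEA plates, days post-plating 13 or 15. Increase over DMSO baseline scored as cytotoxicity.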

[14] = CCTE_Shafer_MEA_dev_mutual_information_norm: CCTE's Neural Network Formation Assay for Mutual Information Normalization, Shafer Lab (AID 2284091);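 as to AC50: mutual information between electrodes summarised as area under curve across four recording days; potency is for a decrease in mutual information relative to DMSO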
Method in brief: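 Neurons from rat cortex were seeded at 1.5 x 10^5 cells/well onto PEI-coated MEAs in a laminin drop, then exposed to compound from day 0 for twelve days. Network recordings on four days gave mutual information, summarised by AUC relative to DMSO.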

[15] = molecular target: Estrogen receptor (Homo sapiens) (UniProt P03372); test: CCTE_Deisenroth_AIME_384WELL_LUC_Shift: CCTE's 384-well Estrogen Receptor Transactivation Assay with AIME metabolic competence data shift (ERTA luciferase; difference in metabolism positive and negative), Deisenroth Lab (AID 2284041);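 also: shift is response with S9 minus without S9 so positive means metabolism raised ER signal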
Sequence of Estrogen receptor (Homo sapiens) (P03372 whole entry, looked up): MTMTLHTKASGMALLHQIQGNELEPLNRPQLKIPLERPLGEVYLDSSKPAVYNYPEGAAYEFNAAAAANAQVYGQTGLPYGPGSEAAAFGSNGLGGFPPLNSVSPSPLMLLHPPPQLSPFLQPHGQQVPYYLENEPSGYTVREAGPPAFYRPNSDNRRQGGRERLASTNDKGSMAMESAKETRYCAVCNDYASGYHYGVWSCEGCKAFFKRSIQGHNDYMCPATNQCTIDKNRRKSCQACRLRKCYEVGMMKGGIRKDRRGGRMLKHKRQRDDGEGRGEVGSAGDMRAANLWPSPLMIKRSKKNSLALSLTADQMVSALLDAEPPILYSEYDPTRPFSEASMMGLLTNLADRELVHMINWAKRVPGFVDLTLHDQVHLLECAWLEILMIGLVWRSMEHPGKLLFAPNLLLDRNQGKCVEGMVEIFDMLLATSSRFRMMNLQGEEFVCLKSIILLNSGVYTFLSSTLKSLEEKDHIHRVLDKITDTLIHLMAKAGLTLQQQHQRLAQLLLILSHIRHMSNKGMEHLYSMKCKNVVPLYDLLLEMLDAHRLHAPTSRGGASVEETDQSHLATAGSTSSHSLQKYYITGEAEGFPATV
Method in brief: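 Chemicals (0.002–200 uM, 10 points) pre-incubated 2 h with alginate-encapsulated induced male Sprague Dawley rat liver S9 or S9-free, then medium applied 24 h to VM7Luc4E2 cells; luciferase. Endpoint is per-concentration difference, S9-positive minus negative.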

DIO2 (gene 1734) = test: CCTE_GLTED_hDIO2: CCTE's human Deiodinase 2 (DIO2) Inhibition Assay, Great Lakes Toxicology and Ecology Division (GLTED) Lab (AID 2284050; active = hit-call score of the fitted dose curve at least 0.9, where 1 is the maximum)
Method in brief: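 Readout: absorbance from Sandell-Kolthoff detection of free iodide released by human DIO2 during a 3 h incubation with chemical. Cell-free format, n=3; activity fitted relative to DMSO negative control.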

DIO3 (gene 1735) = test: CCTE_GLTED_hDIO3: CCTE's human Deiodinase 3 (DIO3) Inhibition Assay, Great Lakes Toxicology and Ecology Division (GLTED) Lab (AID 2284055; active = hit-call score of the fitted dose curve at least 0.9, where 1 is the maximum;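 also: potency is for inhibition seen as loss of released iodide signal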)
Method in brief: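 hDIO3 (adenovirus-expressed) + test chemical, 3 h incubation; free iodide quantified by Sandell-Kolthoff reaction, absorbance read-out. DMSO negative control, n=3.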

[16] = CCTE_Deisenroth_AIME_384WELL_CTox_Inactive: Cytotoxicity Assessment (CTOX) in CCTE's 384-well Estrogen Receptor Transactivation Assay without AIME metabolic competence (metabolism negative), Deisenroth Lab (AID 2284039; active = hit-call score of the fitted dose curve at least 0.9, where 1 is the maximum;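 also: cell viability via live-cell protease substrate cleaved to fluorescent probe; cells exposed 24 h to medium preincubated 2 h with alginate-water beads without S9; loss of fluorescence signal means loss of viability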)
Method in brief: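 VM7Luc4E2 cells, metabolism-negative arm: test chemicals (0.002–200 uM, 10 points) pre-incubated 2 h with alginate-water microspheres, then medium transferred to cells for 24 h. Viability read as protease-substrate cleavage to fluorescent probe; loss-of-signal, bidirectional fitting.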

[17] = UKN5_HCS_SBAD2_cell_viability: Viability Assessment in the University of Konstanz (UKN) Leist Lab Neurite Outgrowth Assay in human iPSC-derived immature Dorsal Root Ganglia Neurons (UKN5) (AID 2284056)
Method in brief: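 iPSC-derived immature peripheral neurons (SBAD2) seeded on Matrigel with CHIR99021, SU5402 and DAPT, dosed 1 h later for 24 h. Viability from Hoechst H-33342 and calcein-AM live staining, high-content imaging; bidirectional fit versus DMSO.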

[18] = UKN5_HCS_SBAD2_neurite_outgrowth: University of Konstanz (UKN) Leist Lab Neurite Outgrowth Assay in human iPSC-derived immature Dorsal Root Ganglia Neurons (UKN5) (AID 2284070); conditions: actives raise or lower the signal
Method in brief: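 Cryopreserved SBAD2 peripheral neurons were seeded at 100.000 cells/cm2 in N2-S/KSR medium containing CHIR99021, SU5402 and DAPT, then exposed to compounds for 24 h. Neurite area from calcein-AM high-content imaging was fitted bidirectionally against DMSO.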

Measured: AC50

CCC(C)(C)C(=O)OC1=C(c2ccc(Cl)cc2Cl)C(=O)OC12CCCCC2
not listed: [15] | DIO2 (gene 1734) | DIO3 (gene 1735) | [16] | [17] | [18]
inactive: all other assays above

CNC(=O)Oc1ccccc1OC(C)C
inactive: [15]

N#Cc1c(Cl)c(Cl)c(Cl)c(C#N)c1Cl
active: DIO2 (gene 1734) 5.63 µM | DIO3 (gene 1735) 0.404 µM

Clc1ccccc1-c1nnc(-c2ccccc2Cl)nn1
inactive: [16] | [15] | [13]

OCCOc1ccccc1
active: [15] 23.8 µM
inactive: [16]

CC(C)N(C(=O)COc1nnc(C(F)(F)F)s1)c1ccc(F)cc1
active: [3] 24.5 µM | [7] 23.3 µM | [8] 24.5 µM | [10] 15 µM | [11] 15 µM | [12] 7.79 µM
inactive: [16] | [1] | [15] | [2] | [3] | [4] | [5] | [6] | [7] | [8] | [9] | [10] | [17] | [11] | [18] | [12] | [13] | [14]

ClC1C(Cl)C(Cl)C(Cl)C(Cl)C1Cl (centres undefined)
not listed: [15] | DIO2 (gene 1734) | DIO3 (gene 1735) | [16]
inactive: all other assays above

Oc1ccc(Cl)cc1Cc1ccccc1
active: DIO2 (gene 1734) 132 µM | DIO3 (gene 1735) 158 µM
inactive: [13]

CCOC1Oc2ccc(OS(C)(=O)=O)cc2C1(C)C (centres undefined)
active: [16] 100 µM
inactive: [15]

O=S1OCC2C(CO1)C1(Cl)C(Cl)=C(Cl)C2(Cl)C1(Cl)Cl (centres undefined)
inactive: [16] | [15] | [4] | [5] | [9] | [13]
active: [1] 8.87 µM | [2] 8.87 µM | [3] 8.62 µM | [6] 5.95 µM | [7] 8.02 µM | [8] 8.4 µM | [10] 4.76 µM | [11] 8.55 µM | [12] 9.32 µM | [14] 7.83 µM

CNC(=O)CSP(=S)(OC)OC
inactive: [2] | [4] | [5] | [6] | [8] | [9] | [14]
active: [1] 77.4 µM and 18.9 µM | [2] 78.2 µM | [3] 66.4 µM and 21.9 µM | [7] 50 µM and 15 µM | [8] 50 µM | [10] 50 µM and 15 µM | [11] 66.6 µM and 24.2 µM | [12] 50 µM and 26.8 µM | [14] 50 µM

C[C@H]1[C@H](c2ccc(Cl)cc2)SC(=O)N1C(=O)NC1CCCCC1
inactive: [16] | [15] | [13]

O=C(O)C(F)(F)C(F)(F)C(F)(F)C(F)(F)C(F)(F)C(F)(F)C(F)(F)F
active: [1] 14.1 µM | [7] 13.9 µM | [17] 768 µM | [18] 899 µM
inactive: [16] | [1] | [2] | [3] | [4] | [5] | [6] | [7] | [8] | [9] | [10] | [11] | [14]

CCCN(CCC)c1c([N+](=O)[O-])cc(C(F)(F)F)cc1[N+](=O)[O-]
inactive: [15] | [13]

N#CN
inactive: [13]

CCCN(CCOc1c(Cl)cc(Cl)cc1Cl)C(=O)n1ccnc1
inactive: [13]

Oc1cc(Cl)ccc1Oc1ccc(Cl)cc1Cl
active: [1] 9.79 µM | [2] 8.47 µM | [3] 9.29 µM | [4] 16 µM | [7] 9.85 µM | DIO2 (gene 1734) 84 µM | [8] 10 µM | [9] 7.04 µM | [10] 9.46 µM | DIO3 (gene 1735) 85.5 µM | [11] 6.58 µM | [12] 14.2 µM | [14] 8.5 µM
inactive: [16] | [5] | [6] | [13]

O=C(O)CCCOc1ccc(Cl)cc1Cl
inactive: [13]

CC1(c2ccc(Oc3ccccc3)cc2)OC(=O)N(Nc2ccccc2)C1=O (centres undefined)
active: [1] 4.84 µM | [2] 7.84 µM | [3] 4.99 µM | [4] 7.68 µM | [5] 3.1 µM | [6] 3.39 µM | [7] 5.73 µM | [8] 3.17 µM | [9] 3.66 µM | [10] 2.47 µM | [11] 3.28 µM | [12] 4.56 µM | [14] 1.34 µM
